Data from PubChem BioAssay (NCI).
About 79,000 compounds went through this panel and 15% of them were active in at least one assay; those are over-represented in the sample as a whole. The source made the active and inactive calls. No stated cut-off is given here; in the data, active means growth inhibition above about 70%; inactive means the rest.

How the values were obtained:
[1] = NCI Yeast Anticancer Drug Screen. Data for the rad50 strain (AID 155);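 further: 0% = growth of vehicle-only cultures of the same strain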; conditions: S. cerevisiae rad50 strain growth inhibition, active compounds read high
How it was run: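 Compounds were tested on a yeast strain with an engineered DNA damage repair alteration; the reported value is growth inhibition normalised to vehicle treatment.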

[2] = NCI Yeast Anticancer Drug Screen. Data for the mec2-1 strain (AID 157); conditions: S. cerevisiae mec2-1 strain, active compounds read high
How it was run: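 Test agents were screened against the mec2-1 yeast strain, with defined DNA repair or cell cycle alteration. Growth was scored as inhibition against vehicle-only controls.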

[3] = NCI Yeast Anticancer Drug Screen. Data for the sgs1 mgt1 strain (AID 161);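 further: 0% = growth of cultures given vehicle only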; conditions: S. cerevisiae sgs1 mgt1 strain, active compounds read high
How it was run: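 Mutant yeast exposed to compound; growth scored against vehicle-only wells.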

[4] = NCI Yeast Anticancer Drug Screen. Data for the cln2 rad14 strain (AID 165);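 further: 0% = growth equal to vehicle treated cultures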; conditions: S. cerevisiae cln2 rad14 strain, active compounds read high
How it was run: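 Growth of compound-exposed yeast (cln2 rad14 genotype) measured and expressed as inhibition relative to vehicle.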

[5] = NCI Yeast Anticancer Drug Screen. Data for the bub3 strain (AID 167); conditions: S. cerevisiae bub3 mutant strain, active compounds read high
How it was run: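 Growth of a checkpoint-deficient yeast mutant is measured after compound exposure. Values represent inhibition relative to vehicle.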

[6] = NCI Yeast Anticancer Drug Screen. Data for the mlh1 rad18 strain (AID 175); conditions: S. cerevisiae mlh1 rad18 strain growth inhibition, active compounds read high
How it was run: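 In this whole-cell yeast screen, a strain with altered DNA damage repair is challenged with compound, and its growth is measured against matched vehicle-treated controls.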

[7] = at 5.0 µM (retest, dose inferred, filed as 0.5)
[8] = at 50.0 µM (retest, dose inferred, filed as 5.0)

Measured: growth inhibition

c1ccc2c(c1)C[N+]1(CCCCCCC1)C2
active: [1]; at 50.0 µM 74.2% | [2]; at 50.0 µM 72.7% | [3]; [8] 77% | [6]; [8] 88%
inactive: [1]; [7] 19% | [1]; [8] 51% | [2]; [7] 6% | [2]; [8] 64% | [3]; [7] -2% | [3]; at 50.0 µM 69.9% | [4]; [7] -14% | [4]; [8] 25% | [4]; at 50.0 µM 53.6% | [5]; [7] -3% | [5]; [8] 36% | [5]; at 50.0 µM 58.9% | [6]; [7] 6% | [6]; at 50.0 µM 65.8%

Cn1c(=O)c2c(O)c(-c3ccccc3)c(=O)n3c4ccccc4n(c1=O)c23
inactive: [1]; [7] 19% | [1]; [8] 48% | [1]; at 50.0 µM 51.3% | [2]; [7] 21% | [2]; [8] 51% | [2]; at 50.0 µM 27.6% | [3]; [7] 28% | [3]; [8] 68% | [3]; at 50.0 µM 64.5% | [4]; [7] 7% | [4]; [8] 34% | [4]; at 50.0 µM 19.7% | [5]; [7] 10% | [5]; [8] 30% | [5]; at 50.0 µM 25.9% | [6]; [7] 18% | [6]; [8] 59% | [6]; at 50.0 µM 50.1%

O=S(=O)(CC(Br)CCl)c1ccccc1 (stereo not given)
inactive: [1]; [7] 2% | [1]; at 50.0 µM 15.1% | [2]; [7] 2% | [2]; [8] 55% | [2]; at 50.0 µM 31.3% | [3]; [7] -1% | [3]; [8] 46% | [3]; at 50.0 µM 40.5% | [4]; [7] 4% | [4]; [8] 17% | [4]; at 50.0 µM -62.6% | [5]; [7] 5% | [5]; [8] 38% | [5]; at 50.0 µM 54.8% | [6]; [7] 13% | [6]; at 50.0 µM 57%
active: [1]; [8] 72% | [6]; [8] 76%

O=C1/C(=N/N=C(c2ccccc2)c2ccccc2)c2ccccc2-c2ccccc21
inactive: [1]; [7] 7% | [1]; [8] 65% | [1]; at 50.0 µM 60.9% | [2]; [7] 1% | [2]; [8] 14% | [2]; at 50.0 µM 0.45% | [3]; [7] -1% | [3]; [8] 23% | [3]; at 50.0 µM -2.6% | [4]; [7] 2% | [4]; [8] -5% | [4]; at 50.0 µM 0.15% | [5]; [7] 7% | [5]; [8] 27% | [5]; at 50.0 µM 8.5% | [6]; [7] 7% | [6]; [8] 44%
active: [6]; at 50.0 µM 72.3%

O=C(NC(OCc1ccccc1)(C(F)(F)F)C(F)(F)F)OCc1ccccc1
inactive: [1]; [7] -14% | [2]; [7] -5% | [3]; [7] -9% | [4]; [7] 11% | [5]; [7] 13% | [6]; [7] 2%
active: [1]; [8] 98% | [1]; at 50.0 µM 96% | [2]; [8] 92% | [2]; at 50.0 µM 91% | [3]; [8] 98% | [3]; at 50.0 µM 93.7% | [4]; [8] 96% | [4]; at 50.0 µM 94.8% | [5]; [8] 95% | [5]; at 50.0 µM 94.5% | [6]; [8] 98% | [6]; at 50.0 µM 96.5%

CSC(=S)/C(=C/Nc1ncccn1)c1ccccc1
inactive: [1]; [7] 5% | [2]; [7] 3% | [3]; [7] -3% | [4]; [7] 1% | [4]; [8] 62% | [5]; [7] -3% | [6]; [7] 7%
active: [1]; [8] 97% | [1]; at 50.0 µM 94.8% | [2]; [8] 99% | [2]; at 50.0 µM 93.5% | [3]; [8] 94% | [3]; at 50.0 µM 79% | [4]; at 50.0 µM 95% | [5]; [8] 94% | [5]; at 50.0 µM 91.8% | [6]; [8] 97% | [6]; at 50.0 µM 94.5%

O=C(/C(=N/O)[n+]1ccccc1)c1ccccc1
active: [1]; at 50.0 µM 73.2% | [5]; [8] 94% | [6]; at 50.0 µM 78.5%
inactive: [1]; [7] -4% | [1]; [8] 69% | [2]; [7] -3% | [2]; [8] 60% | [2]; at 50.0 µM 26.8% | [3]; [7] -9% | [3]; [8] 33% | [3]; at 50.0 µM 41.7% | [4]; [7] -6% | [4]; [8] -7% | [4]; at 50.0 µM -10.8% | [5]; [7] -1% | [5]; at 50.0 µM 41.8% | [6]; [7] 4% | [6]; [8] 53%

Brc1ccc2[nH]c3ccccc3c2c1
inactive: [1]; [7] 2% | [1]; [8] 33% | [1]; at 50.0 µM 57.7% | [2]; [7] -4% | [2]; [8] 67% | [2]; at 50.0 µM 44.9% | [3]; [7] -3% | [3]; [8] 47% | [4]; [7] -2% | [4]; [8] 65% | [4]; at 50.0 µM 54.2% | [5]; [7] 3% | [5]; [8] 57% | [5]; at 50.0 µM 55.2% | [6]; [7] 4%
active: [3]; at 50.0 µM 86.8% | [6]; [8] 75% | [6]; at 50.0 µM 90%

C(=P(c1ccccc1)(c1ccccc1)c1ccccc1)[P+](c1ccccc1)(c1ccccc1)c1ccccc1.[Br][Cu][Br]
active: [1]; [7] 98% | [1]; [8] 99% | [1]; at 50.0 µM 99.2% | [2]; [7] 99% | [2]; [8] 99% | [2]; at 50.0 µM 99.5% | [3]; [7] 99% | [3]; [8] 99% | [3]; at 50.0 µM 99.2% | [4]; [7] 98% | [4]; [8] 99% | [4]; at 50.0 µM 98% | [5]; [7] 98% | [5]; [8] 99% | [5]; at 50.0 µM 99% | [6]; [7] 99% | [6]; [8] 99% | [6]; at 50.0 µM 99.3%

CN(C)CCCNc1c2ccccc2nc2cccc([N+](=O)[O-])c12
active: [1]; [7] 93% | [1]; [8] 99% | [1]; at 50.0 µM 89.4% | [2]; [7] 95% | [2]; [8] 99% | [2]; at 50.0 µM 93% | [3]; [7] 95% | [3]; [8] 99% | [3]; at 50.0 µM 92.8% | [4]; [7] 95% | [4]; [8] 99% | [4]; at 50.0 µM 89.2% | [5]; [7] 76% | [5]; [8] 99% | [5]; at 50.0 µM 90.8% | [6]; [7] 90% | [6]; [8] 98% | [6]; at 50.0 µM 89.9%
